Source: ChEMBL document CHEMBL3988442, “University of Dundee, Small-Polar-MMV Screening Library” (2021)
Out of some 48,000 compounds screened, about 13,000 (27%) showed an effect of 50% or more. This is one part of the list.

tested on: Wolbachia pipientis; experiment: Anti-Wolbachia Cell-Based Screen; assay type: functional; set-up: scale not given: in the data most compounds retested in dose-response had high values; conditions: 5 µM

SMILES | Percent Effect
CNC(=O)Cc1nc(CNc2ccc(SC)c(F)c2)cs1 | 0.08952%
O=C(c1nc(N2CCCC2)ncc1Cl)N1CCN(Cc2ccsc2)CC1 | 11.05%
Cn1cnnc1C1CCCN(C(=O)c2ccc3c(c2)OCCCO3)C1 (stereo unspecified) | 0.4143%
O=C(Cc1ccc2c(c1)CCC2)N1CCCC1Cn1cccn1 (stereo unspecified) | 137.3%
COc1ccccc1-c1ncc(CN2CCCC[C@H](N(C)C)C2)s1 | -5.387%
CCOCC(=O)Nc1ncc(I)cc1C | -8.606%
O=C(c1cn2ccsc2n1)N1CCOCC(O)(CN2CCCC2)C1 (stereo unspecified) | 6.26%
COc1cc(CN(CCCN(C)C)Cc2ccccn2)cc2c1OCO2.O=C(O)CC(O)(CC(=O)O)C(=O)O | 126.3%
Cc1nn(C)c(Cl)c1C1CCCN1C(=O)c1nccnc1N (stereo unspecified) | -5.243%
C[C@@H]1CN(Cc2nc(C(N)=O)no2)CC[C@@]1(O)C1CC1 | 3.604%
COc1ccc(C(C)NCc2c[nH]nc2C)cc1OC.Cl (stereo unspecified) | -6.737%
CN(C)CCn1c2c(ccc1=O)CC(NC(=O)NC1CCCC1)CC2.O=C(O)C(F)(F)F (stereo unspecified) | 92.43%
Cc1cc(=O)[nH]c(SC(C)C(=O)N2CCC(c3ncc[nH]3)CC2)n1 (stereo unspecified) | -1.396%
Cc1cnn(CCNCc2cccnc2)c1 | -0.61%
COCCO[C@@H]1C[C@H]2CN(C(=O)c3cnccn3)CCN2C1 | -15.94%
O=C(O)C(F)(F)F.O=S(=O)(c1cccs1)N1CC[C@H]2[C@H]1CCN2c1ncccn1 | -7.709%
COc1cccc(CNC(=O)C(C)N2CC(n3nc(C)cc3C)C2)c1 (stereo unspecified) | -5.224%
CCc1ccc(CN2CCC(=O)N(CC3CC3)C(C(C)C)C2)nc1 (stereo unspecified) | -6.583%
O=C(C1CC=CC1)N1CC[C@@H](O)[C@H]1Cc1cccnc1 | 109.3%
Cc1nn(C)c2c(N3CCN(C(=O)c4ccccc4)CC3)ncnc12 | 3.277%
c1coc(-c2nnc([C@H]3CCN(Cc4ccc5c(c4)OCO5)C3)o2)c1 | -14.45%
CC(C)Nc1nc(N2CCCC2)nc2c1CCN(S(C)(=O)=O)CC2.O=C(O)C(F)(F)F.O=C(O)C(F)(F)F | 110.6%
COc1ccc(NC(=O)C2OC(c3cccs3)=NN2C(C)=O)cc1 (stereo unspecified) | 116.4%
O=C1CC(NS(=O)(=O)c2ccccc2)CN1Cc1ccccc1 (stereo unspecified) | 4.424%

SMILES | Percent Effect
COc1cc(N2CC[C@@H]3O[C@H](C(=O)NCC4CC4)C[C@@H]32)ncn1 | 97.06%
COc1nc2ccn(CCc3scnc3C)c(=O)c2cc1C#N | -7.908%
O=C(c1cccs1)N1CCc2nnc(COc3cncnc3)n2CC1 | 6.421%
Cc1nc2c(c(=O)n1C)CN(C(=O)C1CCCN(C(N)=O)C1)C2 (stereo unspecified) | 11.31%
Cc1csc(N2CCN(Cc3ccccn3)CC2)n1 | 105.9%
COCc1cn(C2CCN(C(=O)c3ccc(F)c(C)c3)CC2)nn1 | 14.23%
CN(CC1(CO)CCC1)c1nc2c(c(=O)[nH]1)Cc1ccccc1OC2 | 9.578%
N#Cc1ccc(N2CCN(c3cnccn3)CC2)c(C(F)(F)F)c1 | -6.859%
c1ccc(Cc2nc(CNC3CCC4(CCNCC4)CC3)no2)cc1 | 94.06%
CCCC(O)CN1CCC(=O)N(C)Cc2cc(F)ccc21 (stereo unspecified) | 92.66%
O=C(O)c1ccc(Cc2cccc(F)c2)nc1 | 176.5%
CC(C)(O)CCc1cccc(C(=O)NCc2nccs2)c1 | 1.829%
CS(=O)(=O)NCc1noc2c1CN(C(=O)C1CCC1)CC2 | 102.9%
CC(C)NC(=O)CCNC(=O)c1cc(Br)cn1C(C)C | 8.916%
CCN(C(=O)CN1CCC(c2n[nH]c(C3CC3)n2)CC1)C1CC1 | 20.34%
CC(C)=CCC1(CO)CCCN(Cc2nccs2)C1 (stereo unspecified) | 1.266%
CCc1ncncc1C(=O)N1CCN(Cc2cscn2)CC1 | 108.1%
CC(c1nc(C2CC2)no1)N1CCC(NS(=O)(=O)c2cccs2)CC1 (stereo unspecified) | 7.931%
CC1CCN(CCNC(=O)C2CCN(C(=O)C3CC3)CC2)CC1 | 7.892%
CS(=O)(=O)N1CCC2(CC1)c1ccccc1[C@@H](N1CCSCC1)[C@@H]2O | -3.022%
O=C(NCCc1nncn1C1CC1)C1(c2ccccc2)CCC1 | -10.81%
O=C(Cc1cccc(O)c1)NCCNc1nccc(C(F)(F)F)n1 | -3.193%
COc1ccc(S(=O)(=O)NCCn2cnc(C)cc2=O)cc1C | 93.11%
COc1ccc(C(=O)NC2CC2)c(OC2CCN(C3CCC3)CC2)c1 | 0.9223%

SMILES | Percent Effect
Cc1cc(-c2nn3c(C)nnc3s2)n[nH]1 | 0.3213%
O=S(=O)(Cc1ccccc1)NCc1ccnc(O)c1 | -8.436%
CC(C)CN1CCc2[nH]cnc2C12CCN(C(=O)c1cnn(C)c1)CC2 | 18.71%
O=C(O)[C@H]1OCC(=O)N(Cc2cccc(F)c2)[C@@H]1c1ccc(Cl)cc1 | 104.6%
Cc1cccc(C(=O)N2CCCCC2c2[nH]ncc2S(C)(=O)=O)c1 (stereo unspecified) | 98.38%
Cc1cccc(S(=O)(=O)N2C[C@H]3C[C@H](C(=O)NCC4CC4)[C@@H](C2)O3)c1 | -9.673%
O=C(CCc1cn[nH]c1)N1C[C@@H](CN2CCCCCC2)[C@@H](CO)C1 | 3.932%
CC(C)c1cc(NCC2(N(C)C)CCCC2)ncn1 | -5.055%
COCc1nc2cc(NCc3csc(C)n3)ccc2o1 | -10.85%
CC(C1CC1)N(CC(=O)NCC(F)(F)F)C1CC1 (stereo unspecified) | -3.588%
Cc1ncc(CNC2CC(=O)N(CCc3cccc(Cl)c3)C2)n1C (stereo unspecified) | 82.2%
C[C@H](C(=O)N1Cc2ccccc2CC2(CCCN2C)C1)c1ccccc1 (stereo partly specified) | 111.3%
CN(CCN1CCOCC1)C(=O)CCCOCCc1ccccc1 | 6.061%
CC(C)(C(=O)NCC1CC1)c1ccccc1F | -12.8%
O=c1[nH]c(=O)n(CC(O)c2ccc(F)cc2F)cc1Cl (stereo unspecified) | -0.7239%
Cc1ccc(CNC(=O)Nc2nncs2)n1C | -4.226%
COc1ccc(Cl)cc1C(=O)NCC1CCN(C(=O)c2ccoc2)CC1 | -13.86%
CCN1CCCC(C)(C(=O)NCc2nnnn2-c2ccccc2)C1 (stereo unspecified) | 65.9%
Cn1cnc2c1CCN(CCCOc1ccc(S(C)(=O)=O)cc1)C2 | -0.429%
Cc1cc(C)n(Cc2ccc(-c3noc(C(=O)NC[C@@H](C)O)n3)cc2)n1 | 107.8%
Cc1ccsc1-c1nc(CN(C)Cc2noc(C(C)C)n2)c(C)o1 | 10.67%
Cc1nc(O)c2nnn(C[C@H]3CCCN3C(=O)c3ccc(F)cc3)c2n1 | 99.59%
CC(C)c1nnc(N2C[C@@H](CN(C)CCO)[C@@H](CO)C2)s1 | -2.617%
